In the library only some 14% were active in any assay of this set; here they are far more common.
Shiga inhibitor = blocks Shiga toxin action in Vero cells | Vero cells, Shiga toxin protein synthesis inhibition reporter | inhibition, % at 38.7 µM | 290,000 tested, 9.2% active | AID 2315; in the data active = inhibition mostly above about 28%, no sharp cut-off; inactive = mostly below about 43%
LmPK inh = inhibitors of Leishmania mexicana pyruvate kinase; Potency, µM (series often up to 57.5 µM), most hits filed as inhibitors; Q27686; purified LmPK, Kinase-Glo ATP luminescence, 1 h; AID 1721; 290,000 tested, 0.37% active
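Purified LmPK (0.1 nM) with 0.5 mM PEP and 0.1 mM ADP in imidazole buffer pH 7.2 with MgCl2/KCl, 1 h at room temperature. ATP formed was read by luciferase luminescence and normalized to no-enzyme and uninhibited controls.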
CHX counter = affects cycloheximide protein synthesis inhibition readout, counter-screen; cell reporter, cycloheximide protein synthesis inhibition counterscreen; max response, %; 300,000 tested, 12% active; AID 2314; in the data active = max response mostly above about 13%, no sharp cut-off; inactive = mostly below about 14%; note: read at 38.3 µM for the half of the compounds with a filed dose
NS1 function inh = blocks influenza NS1 protein function | Potency, µM (doses to about 46.1 µM) | 270,000 tested, 0.4% active; calls by dose curve; note: actives are rising curves; nearly all actives have a fitted effect of over 50% in size
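Read-out: OD600 growth recovery of NS1-expressing budding yeast. Cells grown overnight at 30C in -URA glucose medium, washed, resuspended and diluted 1:100 in 2% galactose assay medium, pH 6.0. Same strain lacking NS1 served as positive control.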
Giardia FBPA inh = inhibitors of Giardia lamblia fructose-1,6-bisphosphate aldolase; A8B2U2; purified Giardia FBPA; Potency, µM (top dose mostly 59.6 µM), actives largely listed as inhibitors; 290,000 tested, 0.71% active; AID 2451; note: nearly all actives have a fitted effect of over 55% in size
Target sequence (A8B2U2 whole entry, looked up): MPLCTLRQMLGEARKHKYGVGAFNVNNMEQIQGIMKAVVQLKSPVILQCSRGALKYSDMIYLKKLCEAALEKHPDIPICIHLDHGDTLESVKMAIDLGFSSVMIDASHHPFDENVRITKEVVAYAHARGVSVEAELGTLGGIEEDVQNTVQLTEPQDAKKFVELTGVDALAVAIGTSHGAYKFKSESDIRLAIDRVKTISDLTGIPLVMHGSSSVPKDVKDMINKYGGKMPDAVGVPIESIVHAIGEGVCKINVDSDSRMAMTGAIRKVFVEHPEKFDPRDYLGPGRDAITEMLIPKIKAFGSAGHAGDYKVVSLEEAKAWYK
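Giardia FBPA (40 nM reagent) was preincubated 10 min at RT with compound (up to 57.5 uM final), then substrate plus GAPDH/TPI/NAD/arsenate coupling system with diaphorase/resazurin was added; resorufin fluorescence (525/598 nm) was read after 20 min.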
NS1 inh valid = influenza NS1 function inhibition validation; influenza NS1 function cell assay, 15-point titration; AID 492980; 1,400 tested, under 10 active; shares compounds with NS1 function inh; activity change, negative = inhibition, % at 32.9 µM; calls by dose curve
PR8 titer = influenza NS1 inhibitors: inhibition of influenza A/PR/8/34 replication. shares compounds with NS1 function inh. MDCK infected influenza A/PR/8/34, virus titer TCID50; stronger effect = lower value. virus titer (log TCID50), log10 TCID50 at 5 µM. 95 tested, 30% active. AID 504647; call rule not given here
Of the large screens only hits and unclear results are named; the others gave an inactive call (follow-up assays come after a bar, where shown). Unless noted, calls come from the whole dose curve; as a rule, active = well fitted curve in the direction sought with a large enough effect; inconclusive = small, poorly fitted or top-dose-only effect, or another doubt; inactive = no such curve, though single readings can be large; an effect the other way counts as inactive or inconclusive.

COC(=O)c1[nH]c2ccc(Cl)cc2c1NC(=O)C1CC1	none
O=c1cc(O)c2sc3nc(-c4ccccc4)cc(C(F)(F)F)c3c2[nH]1	NS1 function inh inconclusive | NS1 inh valid inactive
CC(C)(C)c1ccc(Oc2ncccc2NC(=O)c2cccs2)cc1	none
CSC1=NCCN1C(=O)c1ccc2c(c1)OCO2	NS1 function inh inconclusive | NS1 inh valid inactive
CCOc1ccc(C(=O)Nc2ccc(C(=O)N3CCOCC3)cc2)c(OCC)c1	none (no result: Giardia FBPA inh)
O=C(O)/C=C\C(=O)Nc1ccccn1	none (no result: Shiga inhibitor, LmPK inh, CHX counter, Giardia FBPA inh)
NC(Cc1cc(O)c(O)cc1O)C(=O)O (centres undefined)	NS1 function inh 8.9µM (no result: Shiga inhibitor, LmPK inh, CHX counter) | NS1 inh valid inactive
Cc1ccc(S(=O)(=O)C/N=C(/NC(=S)N(c2ccccc2)c2ccccc2)c2ccccc2)cc1	Shiga inhibitor 50, CHX counter 22, NS1 function inh 10µM | NS1 inh valid inconclusive
Cc1nc2nc(SCc3ccccc3)[nH]n2c(=O)c1C	Giardia FBPA inh inconclusive
OCC1OC(C#Cc2ccccc2)C=CC1OCc1ccccc1 (centres undefined)	none (no result: Shiga inhibitor, LmPK inh, CHX counter, NS1 function inh)
Cc1onc(-c2ccccc2)c1C(=O)N1CCC(CO)(Cc2ccccc2)CC1	none
COc1ccccc1NS(=O)(=O)c1ccc(Cl)c(NC(=S)NC(=O)C2CCCC2)c1	NS1 function inh 13µM | NS1 inh valid inactive
CN(Cc1cn(C)nc1-c1cccc(Cl)c1)C1CCOCC1	none
O=C1CSC(=S)N1/N=C/c1cccnc1	NS1 function inh 1.1µM, Giardia FBPA inh inconclusive | NS1 inh valid inactive
COc1ccc(OC)c(N=C2C(=O)Nc3ccccc32)c1	Giardia FBPA inh inconclusive
O=C1CCC/C(=N/NC(=O)c2ccc(CN3c4cccc5cccc(c45)S3(=O)=O)cc2)C1	NS1 function inh 14µM | NS1 inh valid inactive
COc1ccc(C2Nc3ccccc3C(=O)N2Cc2ccco2)cc1COc1ccccc1F (centres undefined)	none
CC(C)(C)NC(=O)NC(=O)CN1CCN(c2ccccc2)CC1	none (no result: NS1 function inh)
COc1ccc(C2Nc3ccccc3C(=O)N2Cc2ccco2)cc1COc1ccc(NC(C)=O)cc1 (centres undefined)	NS1 function inh 13µM | NS1 inh valid inactive
Cc1cc(C(=O)Cn2nnc(-c3ccc(Cl)cc3)n2)c(C)n1CC1CCCO1 (centres undefined)	CHX counter 17, NS1 function inh 7.9µM | NS1 inh valid inactive
CCCn1c(=O)c(Cc2ccccc2)c(O)c2ccccc21	NS1 function inh inconclusive | NS1 inh valid inactive
CCn1c(CC(=O)Nc2cccc(Cl)c2Cl)nnc1SCCOc1ccc(OC)cc1	none
Nn1c(SCC(=O)NCCCc2ccccc2)nnc1-c1cccnc1	none
CC(C)=CCN1CCN(Cc2cn(C(C)C)c3ccccc23)CC1CCO (centres undefined)	NS1 function inh 11µM | NS1 inh valid inactive
CCN(CC)C(=O)CSc1nc2ccccc2c(=O)n1-c1ccccc1OC	NS1 function inh 35.5µM | NS1 inh valid inactive
CN(C)C1C(=O)C(C(N)=O)C(=O)C2(O)C(=O)C3C(=O)c4c(O)ccc(Cl)c4C(O)C3CC12 (centres undefined)	Giardia FBPA inh inconclusive (no result: LmPK inh, NS1 function inh)
CC(=O)Nc1ccc(Nc2ncnc3ccccc23)cc1	CHX counter 14, NS1 function inh inconclusive | NS1 inh valid inactive | PR8 titer inactive
O=C(c1ccc(Cl)c(Cl)c1)N1CCC(=O)N(C(COCc2cccc(Cl)c2)Cc2ccccc2)CC1 (centres undefined)	NS1 function inh 22µM | NS1 inh valid inactive
Cc1ccc(NC(=O)NCCCN2CCCC2=O)cc1C	none
C/C(=N/NC(=O)c1ccc(Cl)s1)c1cccnc1	none (no result: Giardia FBPA inh)
CC(C)OC(=O)/C(=C\C=C\c1ccccc1)NC(=O)c1ccccc1	NS1 function inh inconclusive | NS1 inh valid inactive
CSc1ccc(C(=S)N2CCN(C)CC2)cc1	none
Cc1ccsc1/C=N/NC(=O)CO	none

Screening data: PubChem BioAssay, National Center for Advancing Translational Sciences (NCATS)
